PubChem BioAssay (NCATS)
Inconclusive results are not listed. Active and inactive are the calls of the source. Unless noted, calls follow the shape of the dose curve; as a rule, active = well fitted curve in either direction with a large enough effect (not every such curve was filed as active); inconclusive = small, poorly fitted or top-dose-only effect, or another doubt; inactive = flat fitted curve, though single readings scatter.

Assays:
[1] = target: Lysosomal acid glucosylceramidase (Homo sapiens) (UniProt P04062); assay: Glucocerebrosidase-p2 (AID 348; in the data active = potency below about 10 µM; also: potency is read from the fitted curve at half-maximal effect); settings: purified GBA, blue fluorogenic substrate, 40 min
Procedure, shortened: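 Compounds titrated from 0.6 nM upwards against 0.2 nM enzyme in pH 5.9 citric acid/KH2PO4, taurocholate, tween-20; blue fluorogenic substrate 80 uM, 40 min room temperature, stopped and read Ex 365/Em 440 for AC50.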

[2] = target: Cytochrome P450 1A2 (Homo sapiens) (UniProt P05177); assay: p450-cyp1a2 (AID 410; calls by dose curve; also: potency is read from the fitted curve at half-maximal effect;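 as to activity change, negative = inhibition: -100% = full effect of reference inhibitor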); settings: recombinant CYP1A2, luciferin-ME demethylation, luminescence; series mostly up to 57 µM
Procedure, shortened: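 Inhibition was calculated relative to 57 uM furafylline (full inhibition). The reaction used human CYP1A2 at 20nM with Luciferin-ME at its Km, 100uM, driven by an NADPH-regenerating system for 60 min at room temperature.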

[3] = target: Glucocorticoid receptor (Homo sapiens) (UniProt P04150); assay: GR-EFC Redistribution (AID 451; calls by dose curve; also: potency is read from the fitted curve at half-maximal effect); settings: CHO-K1 GR-EFC translocation, beta-gal luminescence, 2 h
Procedure, shortened: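 Translocation of GR-ED fusion to nuclear EA restores b-gal, read by luminescence after 1 h room-temperature detection. Engineered CHO-K1 biosensor cells, 1,000/well, exposed 2 h at 37 C to titrations up to 46 uM final.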

[4] = target: Mitogen-activated protein kinase 10 (Mus musculus) (UniProt Q61831); assay: JNK3 AlphaScreen Assay (AID 530); settings: JNK3 lysate, c-Jun phosphorylation; series mostly up to 57.1 µM;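 also: kinase came from lysate of stimulated human HepG2 cells; signal reports phosphorylation of biotinylated GST-cJun 1-79 at Ser73 with 10 µM ATP; % is scaled to controls: 0 for no effect and ±100 for the full control effect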
Procedure, shortened: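 Room-temperature AlphaScreen kinase assay; pre-activated HepG2 lysate as JNK3 source, biotin-GST-cJun(1-79) substrate, 10 uM ATP, compound 15 min preincubation.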

[5] = target: 3',5'-cyclic-AMP phosphodiesterase 4B (Homo sapiens) (UniProt Q07343); assay: qHTS Assay for Inhibitors of PDE-IV (AID 607; active = well fitted activation curve with a large enough effect in the main read-out, with a control signal flat, not every such curve was filed as active; also: % of control where 0% means no effect); settings: HEK293 ACTOne CNG channel cells, membrane potential fluorescence; series mostly up to 22.9 µM
Procedure, shortened: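 Live HEK293 cells with a modified cyclic nucleotide-gated (CNG) channel report intracellular cAMP via membrane-potential dye fluorescence (ex 535/em 590 nm). Endogenous PDE-IV was targeted. Compounds were tested at up to 22.9 uM final; RO 20-1724 100 uM served as control.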

[6] = qHTS Assay for Lipid Storage Modulators (AID 1519; calls by dose curve); settings: Drosophila S3 cells, BODIPY lipid droplet/cell ratio, laser cytometry, cells loaded with oleic acid; for activity change, negative = inhibition: at 57.5 µM (top of the series)
Procedure, shortened: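 Cells seeded at 5,000 per well were treated with compounds over a concentration series and loaded with oleic acid (400 uM, as added). Lipid droplet fluorescence (488 nm excitation, 500-530 nm channel) was read by laser-scanning cytometry and normalized to 20 uM Triacsin C.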

[7] = Primary qHTS for small molecule stabilizers of the endoplasmic reticulum resident proteome: Secreted ER Calcium Modulated Protein (SERCaMP) assay (AID 1508630; active = well fitted curve in the direction sought with a large enough effect; an effect the other way counts as inactive or inconclusive; also: % is scaled to controls: 0 for no effect and ±100 for the full control effect); settings: SH-SY5Y GLuc-SERCaMP (Gaussia luciferase released on ER calcium loss) secretion, thapsigargin, luminescence; series mostly up to 38.4 µM
Procedure, shortened: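 GLuc-SERCaMP-expressing SH-SY5Y cells, pretreated 16 h with compound, are challenged with thapsigargin to empty ER calcium stores; after 4 h, coelenterazine is added directly to the medium and luminescence is imaged.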

[8] = target: Glucocorticoid receptor (Homo sapiens) (UniProt P04150); assay: GR-GFP Redistribution (AID 450;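 active = compounds whose dose series gives a full or clear partial fitted curve of increased nuclear translocation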; also: potency is read from the fitted curve at half-maximal effect); settings: U2OS GR-GFP nuclear translocation, laser cytometry, 2 h
[9] = Confirmation and Secondary Assay for Modulators of Hemoglobin Beta Chain Splicing at IVS2 654 locus (AID 910; active = well fitted curve in the direction sought with a large enough effect; an effect the other way counts as inactive or inconclusive;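 also: HeLa cells stably carrying EGFP split by mutant beta-globin IVS2-654 intron; % of control where 0% means no effect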); settings: HeLa EGFP-654 splicing reporter, GFP fluorescence, 48 h; series mostly up to 38.3 µM
Procedure, shortened: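 Readout: per-well total peak green fluorescence (488 nm ex, 500–520 nm em) from objects 5–250 µm, reflecting correct splicing of an EGFP-654 reporter. Compounds were applied for 2 days at 37 °C to overnight-plated HeLa EGFP-654 cells; controls were DMSO and 500 nM IVS2-654 PNA.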

[10] = Confirmation and Secondary Assay for Modulators of Hemoglobin Beta Chain Splicing at IVS2 705 locus (AID 930; active = well fitted curve in the direction sought with a large enough effect; an effect the other way counts as inactive or inconclusive;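 also: HeLa cells stably expressing the EGFP-705 splicing reporter; GFP fluorescence per well restored by corrected splicing of the IVS2-705 intron in EGFP; % of control where 0% means no effect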); settings: HeLa EGFP-705 splicing reporter, GFP fluorescence, 48 h; series mostly up to 38.3 µM
Procedure, shortened: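 HeLa cells stably carrying EGFP interrupted by mutant beta-globin intron 2 (IVS2-705) treated 2 days at 37C with compound; 500 nM antisense PNA as control. Correct splicing read as total peak GFP intensity per well by laser-scanning cytometry.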

[11] = target: Ubiquitin carboxyl-terminal hydrolase 1 (Homo sapiens) (UniProt O94782); assay: Inhibitors of USP1/UAF1: Pilot qHTS (AID 504865; active = well fitted curve in the direction sought with a large enough effect; an effect the other way counts as inactive or inconclusive;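 also: rhodamine fluorescence freed from ubiquitin-rhodamine substrate followed over time; top concentration of the series differs between compounds; % is scaled to controls: 0 for no effect and ±100 for the full control effect; nearly all actives have a fitted effect of over 35% in size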); settings: purified USP1/UAF1, Ub-rhodamine cleavage fluorescence; series mostly up to 54.9 µM
Procedure, shortened: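 Deubiquitinase activity followed as kinetic rhodamine fluorescence release from 150 nM Ub-Rho. 1 nM USP1/UAF1 with compound, after 15 min room-temperature preincubation, in HEPES pH 7.8 buffer containing TCEP, EDTA, BSA and Tween-20.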

[12] = AP1 Signaling Pathway (AID 357); settings: ME-180 AP-1-bla reporter, EGF-induced, beta-lactamase ratio, 5 h; at 7.69 µM (top of the series) unless noted;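 also: ME-180 reporter cells stimulated with EGF at its EC50 level; % is scaled to controls: 0 for no effect and ±100 for the full control effect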
Procedure, shortened: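 A ratiometric CCF4 readout (405 nm excitation; 460 and 530 nm emission) quantified AP-1-driven beta-lactamase in ME-180 cells after 5 h with compound and EC50 EGF; AC50 values were derived for activators and inhibitors.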

[13] = NFAT Signaling Pathway (AID 444); settings: Jurkat NFAT-bla M1, carbachol, beta-lactamase ratio, 5 h; at 7.69 µM (top of the series) unless noted;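 also: carbachol stimulus at about its EC50 of 1 µM final; % is scaled to controls: 0 for no effect and ±100 for the full control effect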
Procedure, shortened: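 Read-out: CCF4 FRET ratio (460 nm/530 nm) after 1 h RT dye loading, used for %activity and AC50 from titration series. Cells: Jurkat NFAT-β-lactamase/M1 line, treated with compound plus 1 uM carbachol for 5 h, 37 °C.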

[14] = Stat Signaling Pathway (AID 446); settings: ME-180 (cervical carcinoma) SIE beta-lactamase reporter, IL-6 stimulated, 5 h; at 7.69 µM (top of the series) unless noted
Procedure, shortened: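 IL-6/STAT signaling read in ME-180 cells via an SIE beta-lactamase reporter. Stimulus was 40 pM IL-6 (its AC50) for 5 hrs, so both activation and inhibition register.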

[15] = target: Cytochrome P450 2C9 (Homo sapiens) (UniProt P11712); assay: qHTS Assay for Inhibitors and Substrates of Cytochrome P450 2C9 (AID 883; active = well fitted curve in the direction sought with a large enough effect; an effect the other way counts as inactive or inconclusive; also: % is scaled to controls: 0 for no effect and ±100 for the full control effect; nearly all actives have a fitted effect of over 60% in size); settings: recombinant CYP2C9, luciferin-H luminescence, 60 min; series mostly up to 57.1 µM
Procedure, shortened: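 Turnover of Luciferin-H (100uM, KM) by 10nM human CYP2C9 was measured over 60 min at 37C with NADPH regeneration; inhibitors and some substrates reduce luminescence. Data normalized to sulphaphenazole 57uM.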

[16] = target: Cytochrome P450 2D6 (Homo sapiens) (UniProt P10635); assay: qHTS Assay for Inhibitors and Substrates of Cytochrome P450 2D6 (AID 891; active = well fitted curve in the direction sought with a large enough effect; an effect the other way counts as inactive or inconclusive; also: potency is read from the fitted curve at half-maximal effect; nearly all actives have a fitted effect of over 60% in size); settings: recombinant CYP2D6, luciferin-ME EGE luminescence; series mostly up to 57.1 µM
Procedure, shortened: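 Human CYP2D6 (5 nM) with 30 uM Luciferin-ME EGE (at Km) in 100 mM KPO4, compound preincubated 10 min, then NADPH regeneration system for 60 min at room temperature. Luciferin read by luminescence; normalized to 1.43 uM quinidine.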

[17] = measured here: cell count channel max response
[18] = measured here: lipid channel max response

Chain of Cytochrome P450 1A2 (Homo sapiens) (P05177 whole entry, looked up): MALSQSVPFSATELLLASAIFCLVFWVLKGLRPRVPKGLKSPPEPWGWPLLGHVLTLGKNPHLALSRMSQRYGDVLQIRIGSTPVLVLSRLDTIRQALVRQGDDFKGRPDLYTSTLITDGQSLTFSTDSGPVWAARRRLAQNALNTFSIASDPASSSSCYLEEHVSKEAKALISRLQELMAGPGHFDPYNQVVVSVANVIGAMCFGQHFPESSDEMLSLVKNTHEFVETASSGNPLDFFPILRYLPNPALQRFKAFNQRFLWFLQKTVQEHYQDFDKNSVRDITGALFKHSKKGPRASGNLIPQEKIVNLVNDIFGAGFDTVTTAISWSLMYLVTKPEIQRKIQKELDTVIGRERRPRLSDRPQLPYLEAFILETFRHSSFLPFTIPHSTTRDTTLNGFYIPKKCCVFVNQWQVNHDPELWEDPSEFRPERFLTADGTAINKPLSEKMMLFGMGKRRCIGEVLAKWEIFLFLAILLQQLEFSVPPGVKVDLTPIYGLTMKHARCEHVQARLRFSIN
Chain of Lysosomal acid glucosylceramidase (Homo sapiens) (P04062 whole entry, looked up): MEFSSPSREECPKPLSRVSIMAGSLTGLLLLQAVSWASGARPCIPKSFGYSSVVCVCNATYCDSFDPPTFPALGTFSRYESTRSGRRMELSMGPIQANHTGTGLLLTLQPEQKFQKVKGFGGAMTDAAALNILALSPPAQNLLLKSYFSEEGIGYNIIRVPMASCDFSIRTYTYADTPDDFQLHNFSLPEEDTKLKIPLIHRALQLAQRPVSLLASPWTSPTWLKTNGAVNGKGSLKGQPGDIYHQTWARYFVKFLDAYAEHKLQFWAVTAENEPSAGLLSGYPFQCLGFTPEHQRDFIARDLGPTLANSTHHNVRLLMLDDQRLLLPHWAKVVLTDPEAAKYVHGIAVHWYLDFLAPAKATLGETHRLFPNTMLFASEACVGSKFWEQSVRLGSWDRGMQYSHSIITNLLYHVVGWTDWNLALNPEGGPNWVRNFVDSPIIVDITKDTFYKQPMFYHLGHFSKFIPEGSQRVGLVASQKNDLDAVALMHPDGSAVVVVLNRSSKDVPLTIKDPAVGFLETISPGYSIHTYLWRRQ
Chain of 3',5'-cyclic-AMP phosphodiesterase 4B (Homo sapiens) (Q07343 whole entry, looked up): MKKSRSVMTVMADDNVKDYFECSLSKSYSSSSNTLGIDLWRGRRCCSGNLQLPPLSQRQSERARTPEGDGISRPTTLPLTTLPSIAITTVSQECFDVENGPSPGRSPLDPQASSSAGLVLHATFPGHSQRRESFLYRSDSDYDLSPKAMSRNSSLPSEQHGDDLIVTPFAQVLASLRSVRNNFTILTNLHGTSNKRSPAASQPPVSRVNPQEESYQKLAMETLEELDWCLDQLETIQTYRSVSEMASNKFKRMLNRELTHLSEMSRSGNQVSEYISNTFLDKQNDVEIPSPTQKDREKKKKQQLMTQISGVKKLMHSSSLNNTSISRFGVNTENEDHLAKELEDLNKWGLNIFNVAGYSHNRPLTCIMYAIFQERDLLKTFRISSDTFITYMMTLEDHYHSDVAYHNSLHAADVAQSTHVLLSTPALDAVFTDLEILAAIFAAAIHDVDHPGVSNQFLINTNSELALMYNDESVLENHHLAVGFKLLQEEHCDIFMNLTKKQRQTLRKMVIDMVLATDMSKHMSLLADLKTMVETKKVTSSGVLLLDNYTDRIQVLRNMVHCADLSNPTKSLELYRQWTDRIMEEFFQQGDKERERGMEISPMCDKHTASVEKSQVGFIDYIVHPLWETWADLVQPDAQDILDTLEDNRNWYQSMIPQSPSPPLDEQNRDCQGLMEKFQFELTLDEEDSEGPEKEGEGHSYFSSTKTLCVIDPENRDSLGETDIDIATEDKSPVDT
Chain of Glucocorticoid receptor (Homo sapiens) (P04150 whole entry, looked up, the tested form may be a part): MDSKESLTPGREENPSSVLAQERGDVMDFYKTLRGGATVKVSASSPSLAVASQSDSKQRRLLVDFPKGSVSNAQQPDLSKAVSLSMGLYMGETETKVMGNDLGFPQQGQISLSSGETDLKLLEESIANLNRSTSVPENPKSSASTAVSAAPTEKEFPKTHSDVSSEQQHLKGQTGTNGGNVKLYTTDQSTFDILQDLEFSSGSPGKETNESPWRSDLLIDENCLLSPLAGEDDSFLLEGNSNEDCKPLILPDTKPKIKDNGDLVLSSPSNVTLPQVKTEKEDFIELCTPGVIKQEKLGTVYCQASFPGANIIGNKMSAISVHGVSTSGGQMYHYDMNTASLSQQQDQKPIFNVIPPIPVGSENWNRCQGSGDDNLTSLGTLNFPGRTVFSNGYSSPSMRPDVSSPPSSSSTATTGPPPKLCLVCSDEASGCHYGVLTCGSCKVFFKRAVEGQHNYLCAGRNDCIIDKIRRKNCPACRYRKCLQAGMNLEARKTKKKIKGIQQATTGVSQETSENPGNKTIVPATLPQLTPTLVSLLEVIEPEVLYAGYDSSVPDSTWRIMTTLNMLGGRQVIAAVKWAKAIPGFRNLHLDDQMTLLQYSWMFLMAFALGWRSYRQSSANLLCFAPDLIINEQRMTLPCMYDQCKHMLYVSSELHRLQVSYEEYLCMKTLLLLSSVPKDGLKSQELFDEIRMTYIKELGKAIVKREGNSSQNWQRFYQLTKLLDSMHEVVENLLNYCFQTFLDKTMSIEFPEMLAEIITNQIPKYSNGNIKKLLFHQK
Chain of Ubiquitin carboxyl-terminal hydrolase 1 (Homo sapiens) (O94782 whole entry, looked up): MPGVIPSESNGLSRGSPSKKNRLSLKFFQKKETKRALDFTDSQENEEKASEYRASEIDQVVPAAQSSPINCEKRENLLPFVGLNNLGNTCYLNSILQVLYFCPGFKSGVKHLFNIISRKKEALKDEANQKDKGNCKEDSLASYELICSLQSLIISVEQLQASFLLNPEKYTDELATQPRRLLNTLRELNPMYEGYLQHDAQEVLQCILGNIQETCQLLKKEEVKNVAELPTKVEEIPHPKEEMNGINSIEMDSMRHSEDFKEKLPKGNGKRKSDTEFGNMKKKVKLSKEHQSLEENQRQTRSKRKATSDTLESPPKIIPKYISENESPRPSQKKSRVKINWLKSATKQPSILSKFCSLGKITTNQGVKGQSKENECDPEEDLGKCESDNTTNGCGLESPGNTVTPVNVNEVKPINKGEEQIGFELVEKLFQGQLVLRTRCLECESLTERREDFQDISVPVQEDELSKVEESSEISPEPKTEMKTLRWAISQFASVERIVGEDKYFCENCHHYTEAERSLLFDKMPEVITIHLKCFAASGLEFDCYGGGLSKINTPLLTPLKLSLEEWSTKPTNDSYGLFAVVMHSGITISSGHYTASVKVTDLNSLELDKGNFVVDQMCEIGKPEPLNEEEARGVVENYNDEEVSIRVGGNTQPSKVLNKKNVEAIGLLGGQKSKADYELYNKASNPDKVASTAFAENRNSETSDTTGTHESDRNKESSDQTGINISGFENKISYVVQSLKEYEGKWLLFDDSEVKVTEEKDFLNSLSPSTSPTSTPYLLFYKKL
Chain of Cytochrome P450 2D6 (Homo sapiens) (P10635 whole entry, looked up): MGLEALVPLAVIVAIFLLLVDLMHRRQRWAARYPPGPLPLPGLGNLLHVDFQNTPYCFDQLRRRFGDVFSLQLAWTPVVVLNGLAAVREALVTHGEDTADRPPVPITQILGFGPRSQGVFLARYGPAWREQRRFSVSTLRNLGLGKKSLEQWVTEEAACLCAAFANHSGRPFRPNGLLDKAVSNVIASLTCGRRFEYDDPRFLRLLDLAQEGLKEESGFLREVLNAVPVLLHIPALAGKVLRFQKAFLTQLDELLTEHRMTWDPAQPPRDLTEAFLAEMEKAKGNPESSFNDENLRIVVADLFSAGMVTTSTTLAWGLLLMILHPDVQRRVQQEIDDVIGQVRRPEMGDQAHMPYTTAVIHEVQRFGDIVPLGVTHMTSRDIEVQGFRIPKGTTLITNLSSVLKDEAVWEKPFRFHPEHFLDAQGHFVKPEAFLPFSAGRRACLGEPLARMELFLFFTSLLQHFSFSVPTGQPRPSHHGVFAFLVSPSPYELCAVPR
Chain of Cytochrome P450 2C9 (Homo sapiens) (P11712 whole entry, looked up): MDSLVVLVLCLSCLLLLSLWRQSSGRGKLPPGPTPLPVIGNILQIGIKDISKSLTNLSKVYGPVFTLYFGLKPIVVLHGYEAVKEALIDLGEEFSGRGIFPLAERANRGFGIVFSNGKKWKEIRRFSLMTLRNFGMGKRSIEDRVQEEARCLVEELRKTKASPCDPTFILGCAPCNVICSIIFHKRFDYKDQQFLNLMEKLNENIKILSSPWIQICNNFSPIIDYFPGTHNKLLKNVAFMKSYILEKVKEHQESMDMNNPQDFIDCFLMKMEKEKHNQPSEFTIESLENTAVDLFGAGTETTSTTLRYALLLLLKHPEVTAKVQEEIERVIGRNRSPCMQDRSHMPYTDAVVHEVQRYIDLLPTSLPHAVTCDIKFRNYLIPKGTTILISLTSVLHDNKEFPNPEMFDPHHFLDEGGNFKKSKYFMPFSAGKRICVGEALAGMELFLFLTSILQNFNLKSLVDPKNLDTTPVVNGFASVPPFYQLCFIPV

SMILES	Potency [1]	Potency [2]	Potency [3]	Potency [4]	Potency [5]	activity change, negative = inhibition [6]	max response [6, 17]	max response [6, 18]	outcome [7]	Potency [8]	Potency [9]	outcome [10]	Potency [11]	activity change, negative = inhibition [12]	activity change, negative = inhibition [13]	activity, negative = inhibition [14]	activity change, negative = inhibition [15]	Potency [16]
O=S(=O)(c1ccccc1)N1CCC[C@@]2(CCN(Cc3cc(C(F)(F)F)cc(C(F)(F)F)c3)C2)C1	> 11.4 µM (inactive)	inactive	> 46 µM (inactive)	inactive	inactive	4.5% (inactive)	17.1%	25.2%	inactive	–	–	–	–	–	–	–	–	–
Cc1noc(C)c1-c1ccc2ncnc(NC3CC3)c2c1	> 11.4 µM (inactive)	–	–	inactive	inactive	-8.16% (inactive)	-21.4%	-28.4%	inactive	> 46 µM (inactive)	inactive	inactive	inactive	–	–	–	–	–
Cc1cnc(CNc2ncnc3ccc(-c4ccccc4CN(C)C)cc23)cn1	–	inactive	> 46 µM (inactive)	–	inactive	9.03% (inactive)	5.18%	15.6%	inactive	> 46 µM (inactive)	inactive	inactive	inactive	16.4% (inactive)	-29.4% (inactive)	11.7% (inactive)	39% [at 2.29 µM] (inactive)	2.51 µM (active)
COC(=O)N1CCC[C@@]2(CCN(C(=O)NC(C)C)C2)C1	> 11.4 µM (inactive)	–	> 46 µM (inactive)	inactive	inactive	2.29% (inactive)	-6.98%	-3.79%	inactive	–	–	–	–	–	-22.1% (inactive)	8.06% (inactive)	–	–
N#Cc1cccc(-c2ccc3ncnc(NCc4cccnc4)c3c2)c1	> 11.4 µM (inactive)	–	> 46 µM (inactive)	inactive	inactive	7.68% (inactive)	12%	20.4%	inactive	> 46 µM (inactive)	inactive	–	–	–	21.6% (inactive)	-12.3% (inactive)	–	–
Cc1noc(C)c1C(=O)N1CCC2(CCCN(C(=O)Nc3ccccc3)C2)CC1	–	12.6 µM (active)	> 46 µM (inactive)	inactive	inactive	2.45% (inactive)	20.4%	27.5%	inactive	–	–	–	–	-21% (inactive)	0.607% (inactive)	-8.55% (inactive)	–	–
O=C(Nc1cccc(F)c1)N1CC2(CCN(C(=O)c3cnccn3)CC2)C1	–	inactive	> 46 µM (inactive)	inactive	inactive	6.82% (inactive)	10.6%	20.5%	inactive	–	–	–	–	-4.36% (inactive)	20.8% (inactive)	-2.15% (inactive)	–	–
